Screening results deposited in PubChem BioAssay by National Center for Advancing Translational Sciences (NCATS).
Hits are enriched below; roughly 2.8% of the tested compounds scored in any of these assays.
IP6K1 inhibitor = IP6K1 kinase inhibition; 0.81% of 140,000 active; activity change, % (series mostly up to about 58 µM); IP6K1 kinase, ADP-Glo luminescence, 2 h; stronger effect = lower value; in the data active = activity change below about -25%; also: % is scaled to controls: 0 for no effect and ±100 for the full control effect
Target sequence (Q92551 whole entry, looked up): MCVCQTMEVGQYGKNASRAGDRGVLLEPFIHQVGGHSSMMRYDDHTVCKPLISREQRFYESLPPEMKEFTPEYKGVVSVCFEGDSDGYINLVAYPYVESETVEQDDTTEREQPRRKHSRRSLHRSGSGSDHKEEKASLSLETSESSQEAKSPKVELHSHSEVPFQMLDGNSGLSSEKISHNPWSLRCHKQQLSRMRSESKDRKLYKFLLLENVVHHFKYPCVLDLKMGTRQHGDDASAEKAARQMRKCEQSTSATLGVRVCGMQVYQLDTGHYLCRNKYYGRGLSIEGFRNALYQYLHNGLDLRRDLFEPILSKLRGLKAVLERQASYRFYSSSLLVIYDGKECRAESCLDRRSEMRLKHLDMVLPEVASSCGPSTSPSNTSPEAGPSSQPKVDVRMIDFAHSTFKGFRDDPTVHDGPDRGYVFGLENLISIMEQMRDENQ
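ADP-Glo luminescence measures ADP made by human IP6K1 during a 2 h RT reaction with ATP/IP6 (mix at 1.3 mM/130 uM); top library doses 57.5 and 19.1 uM final.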
KDM5B inh = inhibitors of human KDM5B histone demethylase | 2.6% of 220,000 active | Potency, µM (top dose mostly 57.7 µM), most hits filed as inhibitors | KDM5B demethylase, FDH-coupled NADH fluorescence (FDH is formaldehyde dehydrogenase) | Q9UGL1; active = well fitted inhibition curve with a large enough effect; inconclusive = small, poorly fitted or top-dose-only effect; inactive = no such curve, though single readings can be large or run the other way; also: potency is read from the fitted curve at half-maximal effect; 0% is about no effect; nearly all actives have a fitted effect of over 70% in size
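Here, H3K4me3 peptide (12.5 µM in substrate mix) is demethylated by KDM5BΔAP, 200 nM final, after 10 min compound exposure. Formaldehyde product is coupled through FDH (0.25 U/mL in mix) to NADH fluorescence; 30-min ΔRFU feeds dose-response curves.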
Starred values were filed as active, the others as inactive; i = inactive; ? = inconclusive; / = no result shown.

SMILES	IP6K1 inhibitor	KDM5B inh
Cc1ccc(F)c(S(=O)(=O)Nc2cccc(NC(N)=O)c2)c1	/	i
COCCN1C(=O)[C@@H]2C[C@@H](CN2Cc2ccc3ccccc3n2)Oc2ccccc21	-2.5	31.6µM*
COC(=O)N1CCN(CCCn2nc3n(c2=O)CCCC3)CC1	4.9	/
O=C(NCCc1ccc(Cl)cc1)C1CCN(c2ccnc3ccnn23)CC1	5.8	/
Cc1cccc(/C=C/C(=O)N(Cc2ccco2)C2CC2)c1	/	i
Cc1nccc(N2CCC(Oc3cnc4c(ccn4CCN[S+](C)(=O)[O-])c3)CC2)n1	3.6	?
COc1ccc(OC)c(NC(=O)Cn2c(N3CCc4ccccc4C3)nc(C)cc2=O)c1	21.9	28.2µM*
Cc1ccc(-c2nnc([C@H]3CCN(C4CCC4)C3)o2)cc1	-2.3	31.6µM*
COc1ccc(-c2noc(-c3nnn4c3COC(c3ccc(F)cc3)C4)n2)cc1OC (stereo not drawn)	-13.6	22.4µM*
Cc1ccc2c(c1)C(C)(C)C1(/C=C/c3cccc(Cl)c3)NC(=O)CN21 (stereo not drawn)	/	i
O=C(NCc1nnc2cc(-c3nc(C4CC4)no3)ccn12)c1ccccc1Cl	35.7	22.4µM*
CCC1CCCCN1CCNC(=O)c1cc2c(s1)CN(C1CCCC1)C2 (stereo not drawn)	24.9	14.1µM*
COc1ccc(C(=O)N2CCC3(CC2)NCCc2c3[nH]c3ccccc23)cc1F	10.6	i
Cc1ccc(Cl)c(NC(=O)NCc2nc(-c3cccc(Cl)c3)oc2C)c1	/	i
CC(Sc1nnnn1C(C)(C)C)C(=O)c1cccc(Cl)c1 (stereo not drawn)	/	i
COc1ccc(NC(=O)C(C)SCCO)cc1 (stereo not drawn)	/	i
COC(=O)CNC(=O)c1cc(-c2cccc(C(F)(F)F)c2)c2nncn2n1	-0.5	79.4µM*
Cn1ncc2c(C(=O)N3CCC(c4ccccc4)CC3)cc(-c3ccccc3C(F)(F)F)nc21	8.0	/
CCc1noc(-c2cccn3c(CNC(=O)c4cc(C)ccc4C)nnc23)n1	22.4	10µM*
O=C(NCc1ccc(Cl)cc1)c1ccc2oc(-c3ccnc(Cl)c3)nc2c1	-5.9	/
Cc1ccccc1C(=O)N1CCCN(c2nnc3ccc(Cl)cn23)CC1	40.0	25.1µM*
O=C1NC(=NC2CCCC2)C2(CCN(CC3CCCCC3)C2)N1c1cccnc1 (stereo not drawn)	-4.9	i
CCc1noc(-c2cccn3c(CNC(=O)c4ccc5ccccc5n4)nnc23)n1	-5.2	20µM*
O=C(N[C@H]1CO[C@H]2[C@@H]1OC[C@@H]2Nc1nccc(-c2cccs2)n1)c1ccccc1	-8.9	35.5µM*
COCCNC(=O)C1CCCN1Cc1ccc(-c2cc(C)cc(C)c2)cc1 (stereo not drawn)	-4.4	/
SMILES	IP6K1 inhibitor	KDM5B inh
Cc1noc2c(-c3cccnc3NCC3CCOCC3)cc(-c3ccccc3)nc12	-4.2	31.6µM*
CNc1ccc(C)cc1C(=O)N1CCN(C)C2(CCN(C)CC2)C1	-12.5	20µM*
CN1C(=O)c2cccn2CC1CNC(=O)c1n[nH]c(=O)c2ccccc12 (stereo not drawn)	-4.1	i
COc1cccc(-c2cc3c(=O)n(CCNC(=O)c4ccc5cc[nH]c5c4)ccn3n2)c1	-16.3	35.5µM*
COc1cccc(-c2nc(C3CC(=O)N(c4ccc(F)cc4)C3)no2)c1 (stereo not drawn)	5.0	i
CCOc1nccn2c(-c3ccc(CNC(=O)Cn4cnnn4)cc3)cnc12	-8.8	39.8µM*
COc1ccc(-c2c(C)oc3cc(OCC(=O)Nc4ccccc4OC)ccc3c2=O)cc1	/	i
Cc1ccc(-c2c(C(=O)NCc3ccccn3)nc3sccn23)cc1	9.6	/
CS(=O)(=O)N1CCC(OC2CCN(C(=O)C3(c4ccccc4)CC3)CC2)CC1	-5.2	i
O=C(N[C@@H]1CN(c2ncccn2)C[C@H]1CO)c1cc2ccccc2[nH]1	2.0	14.1µM*
O=C(CCN(Cc1cccs1)CC1CCCO1)Nc1cccc2ccccc12 (stereo not drawn)	/	i
CCCn1cc2c3c(cccc31)CN(C(=O)COc1ccc(F)cc1)CC2	23.1	31.6µM*
N#CCc1ccc(OCC(O)Cn2cnc3cc(Cl)ccc3c2=O)cc1 (stereo not drawn)	/	i
C1=C(c2cc(-c3cccc(N4CCOCC4)c3)cn3cncc23)CCOC1	-1.6	?
Cc1ccc(-c2ccc3nnc(CNC(=O)C(C)c4ccccc4)n3n2)cc1 (stereo not drawn)	-19.4	?
O=[S+]([O-])(c1cccnc1)c1nnn2c1nc(N1CCOCC1)c1ccccc12	1.9	i
Cc1ccc(-n2c(SCC(=O)N3CCCC3=O)nc3ccccc3c2=O)nc1	/	i
COCC(=O)N[C@H]1C[C@H]2C(=O)Nc3ccc(-c4cccs4)cc3C(=O)N2C1	5.6	35.5µM*
COC(=O)c1ccc([C@H]2Nc3ccc(S(=O)(=O)Nc4ccc(F)cc4)cc3[C@H]3C=CC[C@H]32)cc1	0.7	?
O=C(NCc1ccc(F)cc1)c1nc(-c2cc(Cl)cc(Cl)c2)c2ccccn12	34.5	i
O=C(CC12CC3CC(CC(C3)C1)C2)Nc1ccc(F)c(Cl)c1	/	i
COc1cccc2c1OC1(CCN(C)CC1)N1N=C(c3ccccc3)CC21 (stereo not drawn)	/	i
N#C/C(=C/c1ccco1)C(=O)Nc1ccc(N2CCOCC2)cc1	/	i
CS(=O)(=O)N1C[C@@H]2OCC(=O)N(Cc3ccccc3)[C@@H]2C1	-1.5	i
O=C(NCC(c1ccco1)N1CCOCC1)c1cc(=O)c2cc(Cl)ccc2o1 (stereo not drawn)	/	i
SMILES	IP6K1 inhibitor	KDM5B inh
FC(F)(F)c1cccc(Nc2cnc3ccc(N4CCOCC4)nn23)c1	-12.8	35.5µM*
CO[C@H]1[C@H](NC(=O)c2cc(=O)[nH]c(=O)[nH]2)c2ccccc2C12CCNCC2	1.7	i
COc1ccc(CCc2nc3nccc(-c4ccccc4)n3n2)cc1OC	-4.1	i
O=C(c1ccc2nnc(-c3ccc(Cl)cc3)n2c1)N1CCCC1	3.7	/
COc1ccc(-c2nccc3c(=O)cc(N4CCOCC4)oc23)cc1OC	-3.5	i
O=[S+]([O-])(NC1CCN(Cc2cccc(-c3ccc(F)c(F)c3)c2)CC1)c1cccc(C(F)(F)F)c1	1.5	/
O=C(N[C@H]1CCN2C(=O)c3cc(-c4ccsc4)ccc3NC(=O)[C@H]12)c1cccs1	-10.5	?
CCc1nc2nccc(-c3ccc4c(c3)OCCCO4)n2n1	3.8	28.2µM*
Cn1nc(C(=O)Nc2ccc(Br)cc2F)c2c1-c1ccsc1CC2	/	i
CCn1cc(C(=O)c2cc(Cl)ccc2O)cc1-c1nc2ccccc2c(=O)[nH]1	/	i
Cc1cccc2c(C(=O)N3CCN(Cc4ccccc4)CC3)cc(-c3cccnc3)nc12	/	i
COC(=O)C1=C(C(=O)OC)SC(=C(Cl)C(=S)Nc2ccccc2)S1	/	i
CCC(C)NC(=O)c1ccc(CNC(=O)C2CCCC2)cc1 (stereo not drawn)	/	i
COC1CCN(C(=O)Cc2c[nH]c3ncc(-c4ccccc4)cc23)CC1	-11.3	39.8µM*
CC(CCc1ccccc1)NC(=O)c1ccc(Cn2ccn3nc4c(c3c2=O)CCCC4)cc1 (stereo not drawn)	23.0	35.5µM*
Fc1ccc(-c2nnc3ccc(NCCc4ccccn4)nn23)nc1	-20.1	39.8µM*
Cc1noc(C)c1-c1cc2cc(C(C)C)oc2c(NCCN(C)C)n1	-11.3	i
CCS(=O)(=O)N1CCC[C@H](n2c(=O)n(C)c3cccnc32)C1	14.6	i
CCn1c(SCc2coc(-c3cccs3)n2)nnc1C1CC1	/	i
Cc1ccc(-c2ccc3nnc(CNC(=O)c4ccc(C)cc4C)n3n2)cc1	-1.6	12.6µM*
Cc1ccc(S(=O)(=O)N2CCC(OC3CCN(Cc4ccccc4)CC3)CC2)c(C)c1	-6.5	i
O=C(Cc1ccc2c(c1)CCCC2)N1CCC(NS(=O)(=O)c2ccccc2)CC1	/	i
